MPTP block: mitochondrial permeability transition pore inhibitors, primary screen, biochemical, isolated mouse mitochondria, absorbance | Ca2+ swelling absorbance, 30 min | inhibition, % at 10 µM | 360,000 tested, 1.4% active | AID 602449, 2012;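 active = inhibition of 50% or more, scaled per plate between neutral and stimulator controls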;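 note: 0% = DMSO wells given calcium and 100% = 1 mM EGTA wells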
CSC inhib: cancer stem cell viability inhibitors, primary screen, luminescence. inhibition, % at 7.5 µM. cancer stem cell-like cells viability. 300,000 tested, 1.1% active; in the data active = inhibition above about 75%; tested in HMLE shEcad cells
Mdm2-MdmX inh: inhibitors of human Mdm2-MdmX association, primary screen, cell-based, luminescence, split luciferase, SaOS-2, uHTS; SaOS-2 split-luciferase Mdm2/MdmX complementation; 330,000 tested, 3% active; inhibition, % at 8 µM; Protein Mdm4 (Homo sapiens) + E3 ubiquitin-protein ligase Mdm2 (Homo sapiens), …;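 active = inhibition of at least 50% at 8 µM in the primary screen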
Calb FLC: C. albicans growth inhibition with fluconazole, primary screen, CaCi-2 strain, Alamar Blue fluorescence; C. albicans CaCi-2 (fluconazole-resistant clinical isolate) + fluconazole, 48 h; growth inhibition, % (test concentration not listed); 300,000 tested, 0.57% active; AID 1979, 2009;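 active = growth inhibition above about 58% in most replicates, limit read from the data, passing the limit was not always enough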;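 note: all wells also contain fluconazole at 8 µg/ml as a sub-toxic cotreatment; 0% = median of DMSO wells and 100% = median of geldanamycin control wells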
SKKanGAS inh: S. pyogenes SKKanGAS growth inhibitors in kanamycin, primary screen, streptokinase expression inhibitor project, SKKanGAS strain, BacTiter-Glo luminescence; 300,000 tested, 1.3% active; AID 1662, 2009; 6 h; inhibition, % at 7.5 µM;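 active = mean replicate score, as percent of positive control median, at least 50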;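 note: strain carries kanamycin resistance gene driven by streptokinase promoter and grows in 40 µg/ml kanamycin; loss of luminescence reflects streptokinase promoter inhibition or plain growth inhibition; 0% = median of DMSO wells and 100% = positive control at its reference dose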
Beta apoptosis: inhibitors of cytokine-induced beta cell apoptosis, primary screen, luminescence; INS-1E cytokine-induced death, ATP luminescence, 48 h; percent of positive-control rescue, neutral wells zero; protection from apoptosis, % (no concentration beside the values); 300,000 tested, 0.8% active;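 active = Every replicate reaches about 75%, or at least half do and their mean reaches it too, limit read from the data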;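 note: 0% = cytokine-treated negative control wells and 100% = positive control rescue; higher means more ATP so stronger rescue from cytokine killing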
Mdm2-MdmX conf: Mdm2-MdmX complex disruptors, retested hits, confirmation, luminescence, single concentration; shares compounds with Mdm2-MdmX inh; Mdm2-MdmX binding, luminescent assay; 10,000 tested, 55% active; inhibition, % at 8 µM; in the data active = inhibition above about 40%
Full FLuc ctr: full-length luciferase signal inhibition, confirmation, counter-screen for Mdm2/MdmX interaction inhibitor project, cell-based, single concentration, SaOS-2. 6,200 tested, 77% active. shares compounds with Mdm2-MdmX inh. inhibition, % at 8 µM. SaOS-2 full-length luciferase counterscreen, luminescence;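 active = mean inhibition at 8 µM reaching about 37%, which flags the compound as non-specific, limit read from the data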;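 note: p53-null SaOS-2 cells with luciferase driven by a doxycycline-inducible promoter; compound on cells about two nights before reading with doxycycline added after day one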
Numbers without * were called inactive; . = no result given. Hits are enriched below; roughly 5.4% of the tested compounds scored in any of these assays.

SMILES	MPTP block	CSC inhib	Mdm2-MdmX inh	Calb FLC	SKKanGAS inh	Beta apoptosis	Mdm2-MdmX conf	others
COc1cc(-c2cc(C(=O)Nc3ccccc3N3CCOCC3)c3ccccc3n2)cc(OC)c1OC	-1.8	-2.3	45.8	-4.0	37.7	13.8	.
COc1ccccc1NC(=S)NC(NC(=O)C(C)C)C(Cl)(Cl)Cl (stereo unspecified)	2.0	.	15.9	-1.1	2.8	5.1	.
COc1ccc(/C=C2\SC(=S)N(CCCCCC(=O)Nc3cc(C)on3)C2=O)cc1OC	0.9	-5.8	65.7*	-0.6	2.9	6.0	12.9
CC1(C)CC(=O)C2=C(C1)N1C(=C(C#N)C2c2ccccc2Cl)N=C(N)c2ccccc21 (stereo unspecified)	-0.9	0.7	43.3	13.8	4.0	9.3	.
CC(=O)Oc1ccc2oc(C)c(C(=O)N3CCOCC3)c2c1	3.6	-0.5	-7.9	1.5	-6.0	-5.7	.
O=C(NCCC1CCCCN1S(=O)(=O)c1ccc(F)cc1)C(=O)NCc1ccncc1 (stereo unspecified)	0.6	-1.3	-8.7	-2.1	-5.9	.	.
CC(=O)c1cccc(N/C=C\C(=O)c2ccc(C)cc2)c1	1.4	-0.7	.	-8.1	-6.1	-9.1	.
COc1ccccc1Nc1c2c(nc3ccc(N)cc13)CCCC2	3.4	14.7	27.4	36.2	4.0	20.1	.
CCc1ccc(NC(=O)COc2ccc(/C=C(/C#N)c3nc4ccccc4[nH]3)cc2OC)cc1	5.8	3.9	100.4*	10.2	5.3	.	81.2*	Full FLuc ctr=52.7*
CCNc1nc(NC(C)(C)C)nc(N2CCCCC2)n1	3.9	23.1	51.2*	42.5	29.7	41.4	19.2
COc1ccc(C(=O)NCc2nnc(SCC(=O)N3CCOCC3)o2)cc1	0.8	7.4	2.3	-7.3	2.2	-0.9	.
N#C/C(=N\O)c1nc2ccccc2s1	0.8	9.0	18.4	25.1	2.7	-3.9	.
CCCCCCSc1ccc([C@@H]2[C@@H]3C(=O)N(CC)C(=O)[C@@H]3[C@]3(C(=O)OC)CCCCN23)cc1	-0.3	68.2	51.5*	.	.	0.1	5.7
CC(Cc1cccs1)NC(=O)Nc1ccc(F)cc1 (stereo unspecified)	5.4	-18.6	6.6	-15.8	5.8	-10.0	.
O=C(N/N=C/c1ccco1)c1cc(-c2ccccc2)nc2ccccc12	-0.5	12.3	0.7	-2.8	0.3	3.3	.
CCN(CC)CCNC(=O)c1ccc(NC(=O)c2cccc(S(=O)(=O)N3CCc4ccccc43)c2)cc1	11.0	.	75.7*	.	.	.	43.5*	Full FLuc ctr=66.9*
Cc1cc(C)c(/C=C(\C#N)S(=O)(=O)c2ccccc2)[nH]1	1.8	6.8	19.6	-2.1	-2.2	-4.1	.
COc1ccc(Nc2nc(N)c(C(=O)c3ccc(F)cc3)s2)cc1	0.6	62.1	50.5*	40.9	2.9	3.3	52.1*	Full FLuc ctr=81.2*
COCCn1c(C)cc(C2=NNC(=Nc3ccccc3F)SC2)c1C	1.4	2.5	73.4*	-44.1	0.4	-3.8	87.8*	Full FLuc ctr=13.0
CCOC(=O)Cn1cc(Cl)c(=O)c(Cl)c1	0.4	-7.1	21.8	-5.2	5.5	-2.8	.
COc1ccc(CN2[C@@H](CC(=O)O)c3ccc(C(F)(F)F)cc3S2(=O)=O)cc1	.	17.2	2.2	-14.1	-9.3	1.8	.
CCOc1ccc(Cc2nnc(SCC(=O)Nc3ccc(OC)cc3)n(N)c2=O)cc1	1.6	.	-14.8	-0.2	-5.3	-2.4	.
COC(=O)c1c(NC(=O)/C=C/C(=O)O)sc(C)c1-c1ccc(C)c(C)c1	2.5	45.6	53.4*	-4.6	16.3	3.6	21.9
CC(=O)Nc1ccc(NC(=S)NC(=O)c2oc3ccccc3c2C)cc1	1.3	2.2	62.4*	-6.9	14.4	-6.7	-0.8

Source: PubChem
